The source made the active and inactive calls. No rule for the calls is given here.
These compounds were tested against Pantothenate synthetase (Mycobacterium tuberculosis (strain ATCC 25618 / H37Rv)) (UniProt P9WIL5) (assay: Recombinant Mtb pantothenate synthetase (PanC) inhibitors, coupled enzyme, confirmatory (AID 375;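 also: 0% = full reaction with vehicle and 100% = no enzyme background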)). Conditions: coupled enzyme assay; at 10 µM, hits give high values.
Chain of Pantothenate synthetase (Mycobacterium tuberculosis (strain ATCC 25618 / H37Rv)) (P9WIL5 whole entry, looked up): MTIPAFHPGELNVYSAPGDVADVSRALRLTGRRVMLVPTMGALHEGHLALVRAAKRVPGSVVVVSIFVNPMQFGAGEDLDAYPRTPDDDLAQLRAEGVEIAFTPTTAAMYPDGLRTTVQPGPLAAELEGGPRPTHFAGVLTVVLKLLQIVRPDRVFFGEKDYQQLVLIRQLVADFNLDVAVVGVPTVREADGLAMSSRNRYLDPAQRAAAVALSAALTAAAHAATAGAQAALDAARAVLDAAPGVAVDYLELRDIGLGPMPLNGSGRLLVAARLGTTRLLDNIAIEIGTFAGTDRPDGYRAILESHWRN

| SMILES | inhibition |
| --- | --- |
| CCCn1c(SCC(=O)NC(C)(C)C)nnc1C(C)C | 3% (inactive) |
| O=C(O)c1ccccc1Nc1cccc(C(F)(F)F)c1 | 2% (inactive) |
| [O-][n+]1onc2c1CCc1nnc(-c3ccccc3)cc1-2 | 0% (inactive) |
| CCOC(=O)N1CCN(c2cc(=O)n(-c3ccccc3Cl)c(=O)[nH]2)CC1 | 0% (inactive) |
| COc1ccc(N2CCN(C(c3cccs3)C(C)NC(=O)c3ccco3)CC2)cc1 (centres undefined) | 0% (inactive) |
| COc1ccccc1Nc1ncnc2c1cnn2-c1cccc(C)c1 | 0% (inactive) |
| Cn1c(=O)c(C(=S)NC(=O)C2CC2)c(N)n(Cc2ccccc2)c1=O | 3% (inactive) |
| C=CCn1c(C)cc(C(=O)CSc2nc3ccccc3c(=O)[nH]2)c1C | 0% (inactive) |
| COc1ccc(-n2ncc3c(=O)n(CC(=O)OCc4ccccc4)cnc32)cc1 | 0% (inactive) |
| CC1(C)Cc2c(c(-c3ccccc3)nc(N3CCCC3)c2C(N)=O)CO1 | 4% (inactive) |
| CCc1c(C)c2c(C)nn(-c3ccccc3)c2[nH]c1=O | 0% (inactive) |
| CCOC(=O)N1CCN(S(=O)(=O)c2cc(Cl)c(OC)cc2Cl)CC1 | 0% (inactive) |
| CCc1nnc2c3cnn(-c4ccccc4)c3ncn12 | 0% (inactive) |
| O=C(NCCC1=CCCCC1)C1CCN(S(=O)(=O)c2cccc3cccnc23)CC1 | 19% (inactive) |
| CCOC(=O)CCc1c(C)nc2cc(-c3ccc(F)cc3)[nH]n2c1=O | 0% (inactive) |
| O=C(CSc1nnc(-c2ccncc2)n1-c1ccc(F)cc1)NC(=O)NCc1ccco1 | 0% (inactive) |
| COC(=O)c1ccc(CNC(=O)CSc2nc3sc(C)c(C)c3c(=O)n2C)o1 | 0% (inactive) |
| CCOC(=O)c1c(NC(=O)OC)sc2c1CCC2 | 0% (inactive) |
| Cc1cc(NC(=O)CCC(=O)N(CC(=O)NC2CCCC2)Cc2ccc(F)cc2)no1 | 0% (inactive) |
| COc1cccc(C2CC(c3c(Cl)cccc3Cl)n3nc(N)nc3N2)c1 (centres undefined) | 0% (inactive) |
| CC1Cc2ccccc2N1C(=O)CSc1nnc2n1C(C)(C)Cc1ccccc1-2 (centres undefined) | 0% (inactive) |
| Cc1ccccc1C(=O)Nc1c(C(=O)N2CCCC2)cnn1-c1ccccc1 | 8% (inactive) |
| COc1ccccc1N(CC(=O)NCc1ccccc1)S(C)(=O)=O | 0% (inactive) |
| CC(=O)N(C(C)=O)c1cccc2c(N(C(C)=O)C(C)=O)cccc12 | 1% (inactive) |
